Bioassay records from PubChem.
ALOX12 inh = ALOX12 (human) lipoxygenase inhibition. AID 1671190. Potency, µM (top dose mostly 108 µM), usual class: inhibitors. purified 12hLO, xylenol orange hydroperoxide absorbance. actives 1.1% (n = 580,000). P18054
Target sequence (P18054 whole entry, looked up): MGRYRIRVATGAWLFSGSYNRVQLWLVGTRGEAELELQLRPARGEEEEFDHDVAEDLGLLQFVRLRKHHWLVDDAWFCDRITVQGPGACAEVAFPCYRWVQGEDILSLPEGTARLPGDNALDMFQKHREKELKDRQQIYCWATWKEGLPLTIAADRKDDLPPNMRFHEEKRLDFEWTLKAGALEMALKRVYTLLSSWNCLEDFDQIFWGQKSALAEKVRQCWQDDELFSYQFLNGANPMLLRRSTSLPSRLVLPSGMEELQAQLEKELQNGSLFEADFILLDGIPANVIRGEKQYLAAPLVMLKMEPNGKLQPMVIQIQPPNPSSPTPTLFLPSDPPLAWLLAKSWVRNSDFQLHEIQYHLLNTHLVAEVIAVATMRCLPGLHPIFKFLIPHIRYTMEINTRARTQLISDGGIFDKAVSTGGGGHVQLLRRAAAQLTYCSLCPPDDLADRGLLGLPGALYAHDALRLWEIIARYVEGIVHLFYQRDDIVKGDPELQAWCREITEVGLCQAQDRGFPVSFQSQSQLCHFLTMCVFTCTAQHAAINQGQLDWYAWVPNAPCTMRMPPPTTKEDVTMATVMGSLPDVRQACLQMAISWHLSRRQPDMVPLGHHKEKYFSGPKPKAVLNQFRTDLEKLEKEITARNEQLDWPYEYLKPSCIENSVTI
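Purified human 12hLO (150 nM final) in 25 mM Hepes, 0.01% Triton X-100, pH 7.0 was preincubated 15 min at room temperature with compound. Then 40 uM arachidonic acid was added, 30 min. Hydroperoxide was read by Fe-XO absorbance ratio 573/405 nm.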
HepG2 viability = counter-screen for TGF-b inhibitors: cytotoxicity in HepG2 cells; HepG2 CAGA-GFP viability, ATP luminescence, 18 h; Potency, µM (highest dose often 46.1 µM), most hits filed as cytotoxic; actives 0.76% (n = 410,000)
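HepG2 CAGA-GFP cells (1000/well, DMEM with 1% FBS) received compound, then TGF-beta at 500 pg/mL final, and were incubated 18 hours at 37 degrees C. Viability was read by CellTiter-Glo luminescence. Media-only wells were set as complete cell-killing and DMSO as no toxicity.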
S2 tox = viability counter-screen for ATXN expression inhibitors; actives 0.49% (n = 400,000); AID 651635; Potency, µM (doses to about 56.7 µM), most hits filed as cytotoxic; S2 cells (HEK-293 line with an ATXN2-luciferase reporter) viability, CellTiter-Fluor protease fluorescence, 24 h; note: nearly all actives have a fitted effect of over 40% in size
TGFb inhibitor = TGF-b pathway inhibition; HepG2 CAGA-GFP TGF-b/SMAD3 reporter, GFP fluorescence, 18 h; TGF-beta stimulated, 500 pg/mL final; Potency, µM (highest dose often 46.1 µM), most hits filed as inhibitors; actives 1.2% (n = 410,000); note: nearly all actives have a fitted effect of over 65% in size
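HEPG2 CAGA-GFP cells (1000/well, DMEM with 1% FBS) were pre-incubated 2 h at 37 degrees C, given compound by pin tool, then stimulated with TGF-beta at 500 pg/mL final for 18 h before per-cell GFP fluorescence imaging.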
ATXN2 expr inh = reduces ATXN2 reporter expression in HEK-293 cells | Potency, µM (series often up to 57 µM), most hits filed as inhibitors | actives 0.72% (n = 360,000) | AID 1745845 | HEK-293 ATXN2-luciferase reporter, luminescence, 24 h; note: nearly all actives have a fitted effect of over 55% in size
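ATXN2-luciferase reporter cells (luciferase flanked by upstream and downstream ATXN2 gene portions) were treated 24 h at 37 °C with compounds at up to 57 uM. SteadyGlo luminescence gave expression; GF-AFC fluorescence gave viability.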
Hits are given with their value; ! = a repeat was not active; [ ] = remark or other dose. Sampled rows, rich in hits. Any-hit rate of the full collection: about 2.7%. Calls come from the whole dose curve; as a rule, active = well fitted curve in the direction sought with a large enough effect; inconclusive = small, poorly fitted or top-dose-only effect, or another doubt; inactive = no such curve, though single readings can be large; an effect the other way counts as inactive or inconclusive.

Screening COC(=O)C[C@]1(C(=O)OC)CN(C#N)N(c2ccc(Cl)cc2)C12c1ccccc1-c1ccccc12 returned ALOX12 inh inactive, HepG2 viability inactive, S2 tox 5.62µM, TGFb inhibitor 3.98µM and ATXN2 expr inh 3.98µM.
Screening Cc1oc(-c2ccccc2Cl)nc1CN1C(=O)CN=C(c2ccccc2)c2ccccc21 returned ALOX12 inh inactive, HepG2 viability inactive, S2 tox inconclusive, TGFb inhibitor 15.8µM and ATXN2 expr inh inactive.
Screening COc1cc2c(cc1Oc1cccc(N(C)C)c1)NC(=O)C21CCN(Cc2ccccc2)CC1 returned ALOX12 inh 89.1µM.
Screening Cc1c2ccncc2c(C)c2c1[nH]c1ccccc12 returned ALOX12 inh inactive, HepG2 viability 12.6µM, S2 tox inconclusive, TGFb inhibitor inconclusive and ATXN2 expr inh 14.1µM.
CC1CCN(C[C@H]2CN3CC[C@H]2C[C@@H]3CNC(=O)Nc2cccc(C#N)c2)CC1 was read as ALOX12 inh inactive.
O=c1[nH]c2ccccc2n1C1CCN(C(c2cc3ccccc3o2)c2nnnn2Cc2ccccc2)CC1 (stereo not drawn) was read as ALOX12 inh inconclusive, HepG2 viability inactive, TGFb inhibitor inconclusive and ATXN2 expr inh 20µM.
`C=CCn1c(O)c(C(C)=NCc2cccnc2)c(=O)[nH]c1=O` gave ALOX12 inh inactive, HepG2 viability inactive, S2 tox inactive, TGFb inhibitor inactive and ATXN2 expr inh inactive.
COc1ccc(-c2cc([C@H]3CN4CC[C@H]3C[C@@H]4CNC(=O)NC(C)C)nc(C)n2)cc1OC was read as ALOX12 inh 32µM.
For Cc1ccc(OP2(=O)Nc3cc(C)c(C)cc3S2)cc1 (stereo not drawn) the results were ALOX12 inh 20µM, HepG2 viability inactive, S2 tox inactive, TGFb inhibitor inconclusive and ATXN2 expr inh inactive.
Screening N#Cc1cccc(NC(=O)NC[C@H]2C[C@@H]3CCN2C[C@@H]3CN2CCN(c3ccccc3)CC2)c1 returned ALOX12 inh inactive.
Screening C[C@]12CC[C@@H]3c4ccc(OC(=O)N(CCCl)CCCl)cc4CC[C@H]3[C@@H]1CC[C@@H]2OP(=O)(O)O returned ALOX12 inh 21.7µM, S2 tox inconclusive and ATXN2 expr inh inactive.
Screening Cc1c(C(=O)Cn2c(C)nc3ccccc32)c2ccccc2n1C returned ALOX12 inh inactive.
Cc1nc(-c2ccccc2Br)cc([C@H]2CN3CC[C@H]2C[C@@H]3CNC(=O)c2ccccc2)n1 was read as ALOX12 inh inactive.
For COc1ccc(C2SCC(=O)Nc3[nH]ncc32)cc1OC1CCCC1 (stereo not drawn) the results were ALOX12 inh inactive.
COc1ccc([C@@H]2CN(c3nccc(C)n3)[C@@H]3C4CCN(CC4)[C@@H]32)cc1 was read as ALOX12 inh inactive.
For Cc1ccc(Sc2ccc(C=C3C(=O)N(C)C(=O)N(C)C3=O)o2)cc1 the results were ALOX12 inh 35µM, HepG2 viability inactive, S2 tox inactive, TGFb inhibitor inactive and ATXN2 expr inh inactive.
For CC(C)(O)/C=C/C(=O)[C@](C)(O)C1[C@H](O)C[C@@]2(C)C3CC=C4C(C[C@H](O)[C@@H](O)C4(C)C)[C@]3(C)C(=O)C[C@]12C (stereo partly drawn) the results were HepG2 viability inactive, S2 tox inconclusive, TGFb inhibitor 0.708µM and ATXN2 expr inh inconclusive.
For COc1ccccc1CCNCc1cccs1 the results were ALOX12 inh inactive.
For O=C(c1ccc(C(F)(F)F)cc1)N1CCN(Cc2ccccc2)CC1 the results were ALOX12 inh inactive.
CCc1ccc(NP(=O)(Oc2ccccc2F)Oc2ccccc2F)cc1 was read as ALOX12 inh inactive, HepG2 viability inactive, S2 tox inactive, TGFb inhibitor 17.8µM and ATXN2 expr inh inactive.
COC(=O)[C@@H]1[C@@H](C(=O)OC)C2(c3ccccc3-c3ccccc32)N(c2ccc(Cl)cc2)N1C#N was read as ALOX12 inh inactive, HepG2 viability 11.2µM, S2 tox 7.08µM, TGFb inhibitor inconclusive and ATXN2 expr inh 7.08µM.
C=CCn1c(O)c(C(C)=Nc2ccc(C(=O)OCC)cc2)c(=O)[nH]c1=O was read as ALOX12 inh 5.6µM, HepG2 viability inactive, S2 tox inactive, TGFb inhibitor inactive and ATXN2 expr inh inactive.
`N[C@H](CCP(=O)(O)O)C(=O)O` gave ALOX12 inh 3.5µM!.
For N#CC1c2ccccc2-n2nncc2CN1Cc1cc(Cl)cc(Cl)c1 (stereo not drawn) the results were ALOX12 inh inconclusive, HepG2 viability 10µM, S2 tox 3.5µM, TGFb inhibitor inconclusive and ATXN2 expr inh 4.5µM.
Screening O=C(c1ccco1)N1[C@H]2CC[C@@H]1c1cnc(-c3ccc(F)cc3)nc1C2 returned ALOX12 inh inactive.
Screening CCOC(=O)C1=CC(=C2C(=O)N(CC)C(=S)N(CC)C2=O)c2ccccc2O1 returned ALOX12 inh 17.8µM, HepG2 viability inactive, S2 tox inactive, TGFb inhibitor inactive and ATXN2 expr inh inactive.
Nc1ccccc1C(=O)O was read as ALOX12 inh inactive[22.9 µM], S2 tox inactive and ATXN2 expr inh inactive.
For Cc1nc(-c2cccs2)cc([C@H]2CN3CC[C@H]2C[C@@H]3COC(=O)Nc2ccc(C(C)C)cc2)n1 the results were ALOX12 inh 44.7µM.
For COc1cccc(C(c2nnnn2C2CCCC2)N2CCC3(CC2)C(=O)NCN3c2ccccc2)c1OC (stereo not drawn) the results were ALOX12 inh inactive, HepG2 viability inactive, TGFb inhibitor inconclusive and ATXN2 expr inh inconclusive.
O=C1C(I)=CC(=C(c2cc(I)c(O)c(I)c2)c2ccccc2C(=O)O)C=C1I was read as ALOX12 inh 5.1µM, S2 tox inconclusive and ATXN2 expr inh inactive.
Screening FC(F)(F)c1cccc(-n2nnnc2C2(N3CCCCC3)CCCCC2)c1 returned ALOX12 inh inactive.
For COC1C(O)CC(OC2C(O)CC(OC3C(O)CC(OC4CCC5(C)C(CCC6[C@@H]5CC(O)C5(C)C(C7=CC(=O)OC7)CCC65O)C4)OC3C)OC2C)OC1C (stereo partly drawn) the results were ALOX12 inh inactive.
`Cc1nc(-c2ccccc2Br)cc([C@H]2CN3CC[C@H]2C[C@@H]3CNC(=O)Nc2ccccc2)n1` gave ALOX12 inh 11µM.
`O=C1NCN(c2ccccc2)C12CCN(C(c1cccc3ccccc13)c1nnnn1Cc1ccccc1)CC2` (stereo not drawn) gave ALOX12 inh inactive, HepG2 viability inactive, TGFb inhibitor inconclusive and ATXN2 expr inh inactive.
